In PubChem BioAssay (NCI):
This is part of a sample that, as a whole, favours compounds with a hit. Of some 83,000 tested, about 20% had one in any assay.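 The endpoint reported here, percent growth, reads 100 for growth as untreated, 0 for no net growth and -100 for all cells dead.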 Activity calls are given as the source filed them. How the source made its calls: active means growth percent below 10; inactive means the rest.

These molecules were tested on A498 renal (assay: NCI-60 one-dose screen, 48 h (100 = growth as untreated, 0 = no growth, -100 = all killed)). Settings: 10 µM unless noted.

SMILES | growth
C=C(C=O)[C@@H]1CC[C@]2(C)[C@H](CC=C3[C@H]4[C@@H](C)[C@H](C)CC[C@]4(C(=O)OC)CC[C@]32C)[C@@]1(C)CCC#N | 81.1% (inactive)
COc1ccc([C@@H]2c3[nH]c4ccccc4c3C[C@H]3C(=O)N(C4CCN(CC5CCCCC5)CC4)CC(=O)N23)c(OC)c1 | 78.9% (inactive)
c1ccc(C(c2nc3ncncc3[nH]2)N2CSc3nc4ncncc4n3C2)cc1 (configuration not stated) | 96.5% (inactive)
Cc1occc1-c1nc2s/c(=C/c3ccc(-c4cc(C(F)(F)F)ccc4Cl)o3)c(=O)n2n1 | 105% (inactive)
CS(=O)(=O)c1ncc(-c2ccccc2)cn1 | 86.5% (inactive)
CCOC(=O)c1c(N)c(C#N)cn1-c1cc(OC)c(OC)c(OC)c1 | 93.7% (inactive)
CCCCCc1ccc(S(=O)(=O)Nc2cc(-c3csc(NC(=O)CN4CCN(C)CC4)n3)ccc2OC)cc1 | 75.2% (inactive)
Cc1nc2ncc(-c3ccc4ncnc(NCc5ccccc5)c4c3)cc2[nH]1 | -18.2% (active)
C=C(C=O)[C@@H]1CC[C@]2(COC(C)=O)CC[C@]3(C)C(CC[C@@H]4[C@@]5(C)CC[C@H](OC(C)=O)C(C)(C)[C@@H]5CC[C@]43C)[C@@H]12 (some centres not stated) | -41% (active)
Cc1ccc(S(=O)(=O)N(CC[C@@H]2C[C@H]2c2cc3ccccc3o2)S(=O)(=O)c2ccc(C)cc2)cc1 | 75.8% (inactive)
COC(=O)c1ccc(NC2=C/C(=N/S(=O)(=O)c3ccc(C(=O)O)cc3)c3ccccc3C2=O)cc1 | 119% (inactive)
O=C(CCn1c[n+](CC(=O)c2ccc(F)cc2)c2ccccc21)Nc1cccc2cccnc12 | 130% (inactive)
CC1(C)CC[C@]2(C(=O)O)CC[C@]3(C)C(=CC[C@@H]4[C@@]5(C)CC/C(=N\OCCC#N)C(C)(C)[C@@H]5CC[C@]43C)[C@@H]2C1 | 51.3% (inactive)
COc1ccc([C@@H]2[C@@H](O)C(=O)N2c2cc(OC)c(OC)c(OC)c2)cc1F | -29.5% (active)
C=CCn1c(SCC(=O)Nc2ccc(C(=O)/C=C/c3cccc([N+](=O)[O-])c3)cc2)nnc1-c1c[nH]c2ccccc12 | 87.4% (inactive)
C#C[C@]1(O)CC[C@H]2[C@@H]3CC=C4c5sc(-c6ccc7c(c6)OCO7)nc5CC[C@]4(C)[C@H]3CC[C@@]21C | 48.8% (inactive)
CCCCCc1ccc(S(=O)(=O)Nc2cccc(-c3csc(NC(=O)CN4CCN(C)CC4)n3)c2)cc1 | 82.9% (inactive)

SMILES | growth
CCCn1cnc2c(c1=N)C(c1ccc(F)cc1)c1sc3c(CC)cccc3c1O2 (configuration not stated) | -25.7% (active)
O=C(NCCn1ccnc1)c1ccc(-c2nc3ccc4[nH]ncc4c3c3c2CCCC3)cc1 | 73.5% (inactive)
COc1cccc(O)c1/C=C(/C)c1ccc2c(OC)cccc2[o+]1 | 95.7% (inactive)
NS(=O)(=O)c1ccc(-n2cc(CN3CCCCC3)nn2)cc1 | 93.6% (inactive)
O=S(=O)(NCCNc1nccc(-n2cnc3ccccc32)n1)c1ccc(Cl)cc1 | 84.8% (inactive)
COC(=O)C1(C)CCC[C@]2(C)[C@H]3C[C@H]4C(C(C)C)=C[C@]3(CC[C@@H]12)[C@H]1[C@@H]4[C@@H](OC(=O)c2ccco2)CC[C@@H]1OC(=O)c1ccco1 (some centres not stated) | 115% (inactive)
CCCn1cnc2c(c1=N)C(c1ccc(OC)cc1)c1sc3c(C)cccc3c1O2 (configuration not stated) | -21.4% (active)
COc1cc(-c2nn(C(C)(C)C)cc2-c2ccnc(NCCCNS(=O)(=O)c3cccc(F)c3)n2)ccc1Cl | 34.4% (inactive)
CC1(C)CC[C@]2(CN)CC[C@]3(C)C(=CC[C@@H]4[C@@]5(C)CCCNC(C)(C)[C@@H]5CC[C@]43C)[C@H]2C1 | 98% (inactive)
NC(=O)c1cccc(C#CCNC[C@H]2C[C@@H](n3ccc4c(Cl)ncnc43)[C@H](O)[C@@H]2O)c1 | 94.7% (inactive)
NC(N)=Nc1ccc(Oc2cccc(Nc3cccc(C(F)(F)F)c3)c2)cn1 | 18.1% (inactive)
O=C(CSc1nc2ccccc2c(=O)n1-c1ccccc1)Nc1cccc(C(=O)/C=C/c2ccccc2)c1 | 98% (inactive)
COc1ccc(/C(N)=N/C(N)=N/c2nc3ccccc3s2)cc1 | 64.9% (inactive)
COc1c(N2CC3CCCNC3C2)c(F)cc2c(=O)c(C(=O)N/N=C/c3ccc(Br)cc3)cn(C3CC3)c12 (configuration not stated) | 74.3% (inactive)
O=C(c1ccc(O)cc1)[C@@H]1CN[C@@]2(C(=O)Nc3ccccc32)[C@H]1c1ccc(F)cc1 | 112% (inactive)
Nc1nc(Nc2ccccc2SSc2ccccc2Nc2nc(N)nc(-c3ccc4ccccc4c3)n2)nc(-c2ccc3ccccc3c2)n1 | 94% (inactive)

These molecules were tested on CCRF-CEM leukemia in the same assay as above. Settings: 10 µM unless noted.

SMILES | growth
C=C(C=O)[C@@H]1CC[C@]2(C)[C@H](CC=C3[C@H]4[C@@H](C)[C@H](C)CC[C@]4(C(=O)OC)CC[C@]32C)[C@@]1(C)CCC#N | 10.7% (inactive)
COc1ccc([C@@H]2c3[nH]c4ccccc4c3C[C@H]3C(=O)N(C4CCN(CC5CCCCC5)CC4)CC(=O)N23)c(OC)c1 | 60.5% (inactive)
c1ccc(C(c2nc3ncncc3[nH]2)N2CSc3nc4ncncc4n3C2)cc1 (configuration not stated) | 32.1% (inactive)
Cc1occc1-c1nc2s/c(=C/c3ccc(-c4cc(C(F)(F)F)ccc4Cl)o3)c(=O)n2n1 | 117% (inactive)
CNCc1cccc2c1OCCCCCCC(C)(O)CC(C)(C)S(=O)(=O)c1ccc(cc1)-c1cnc(N)c(n1)C(=O)N2 (configuration not stated) | 4.37% (active)
CS(=O)(=O)c1ncc(-c2ccccc2)cn1 | 86.6% (inactive)
CCOC(=O)c1c(N)c(C#N)cn1-c1cc(OC)c(OC)c(OC)c1 | 107% (inactive)
CCCCCc1ccc(S(=O)(=O)Nc2cc(-c3csc(NC(=O)CN4CCN(C)CC4)n3)ccc2OC)cc1 | 2.18% (active)
Cc1nc2ncc(-c3ccc4ncnc(NCc5ccccc5)c4c3)cc2[nH]1 | 68.5% (inactive)
C=C(C=O)[C@@H]1CC[C@]2(COC(C)=O)CC[C@]3(C)C(CC[C@@H]4[C@@]5(C)CC[C@H](OC(C)=O)C(C)(C)[C@@H]5CC[C@]43C)[C@@H]12 (some centres not stated) | 10.9% (inactive)
Cc1ccc(S(=O)(=O)N(CC[C@@H]2C[C@H]2c2cc3ccccc3o2)S(=O)(=O)c2ccc(C)cc2)cc1 | 93.3% (inactive)
COC(=O)c1ccc(NC2=C/C(=N/S(=O)(=O)c3ccc(C(=O)O)cc3)c3ccccc3C2=O)cc1 | 4.48% (active)
O=C(CCn1c[n+](CC(=O)c2ccc(F)cc2)c2ccccc21)Nc1cccc2cccnc12 | 68.3% (inactive)
CC1(C)CC[C@]2(C(=O)O)CC[C@]3(C)C(=CC[C@@H]4[C@@]5(C)CC/C(=N\OCCC#N)C(C)(C)[C@@H]5CC[C@]43C)[C@@H]2C1 | 90.1% (inactive)
COc1ccc([C@@H]2[C@@H](O)C(=O)N2c2cc(OC)c(OC)c(OC)c2)cc1F | 18.5% (inactive)
CCOC(=O)c1c(Nc2ccccc2)nn2c(-c3ccccc3)ccnc12 | 9.59% (active)
Cc1cc(C)c2sc(=O)n(Cc3nnc(SCCC(=O)O)o3)c2n1 | 56.6% (inactive)

SMILES | growth
Cc1ccc(NC(=O)N[C@@H](Cc2cc(F)cc(F)c2)C(=O)NC2C(=O)N3C[C@H](O)C[C@H]3C(=O)N3CCCC[C@H]3C(=O)N[C@@H](CO)C(=O)N3C[C@H](C)C[C@H]3C(=O)O[C@H]2C)c(F)c1 (some centres not stated) | 35.1% (inactive)
C#C[C@]1(O)CC[C@H]2[C@@H]3CC=C4c5sc(-c6ccc7c(c6)OCO7)nc5CC[C@]4(C)[C@H]3CC[C@@]21C | 30.6% (inactive)
CCCCCc1ccc(S(=O)(=O)Nc2cccc(-c3csc(NC(=O)CN4CCN(C)CC4)n3)c2)cc1 | 27.2% (inactive)
CCCn1cnc2c(c1=N)C(c1ccc(F)cc1)c1sc3c(CC)cccc3c1O2 (configuration not stated) | 8.39% (active)
O=C(NCCn1ccnc1)c1ccc(-c2nc3ccc4[nH]ncc4c3c3c2CCCC3)cc1 | 19.5% (inactive)
COc1cccc(O)c1/C=C(/C)c1ccc2c(OC)cccc2[o+]1 | 106% (inactive)
NS(=O)(=O)c1ccc(-n2cc(CN3CCCCC3)nn2)cc1 | 108% (inactive)
O=S(=O)(NCCNc1nccc(-n2cnc3ccccc32)n1)c1ccc(Cl)cc1 | 103% (inactive)
COC(=O)C1(C)CCC[C@]2(C)[C@H]3C[C@H]4C(C(C)C)=C[C@]3(CC[C@@H]12)[C@H]1[C@@H]4[C@@H](OC(=O)c2ccco2)CC[C@@H]1OC(=O)c1ccco1 (some centres not stated) | 105% (inactive)
CCCn1cnc2c(c1=N)C(c1ccc(OC)cc1)c1sc3c(C)cccc3c1O2 (configuration not stated) | 3.52% (active)
CC1(C)CC[C@]2(CN)CC[C@]3(C)C(=CC[C@@H]4[C@@]5(C)CCCNC(C)(C)[C@@H]5CC[C@]43C)[C@H]2C1 | 79.4% (inactive)
NC(=O)c1cccc(C#CCNC[C@H]2C[C@@H](n3ccc4c(Cl)ncnc43)[C@H](O)[C@@H]2O)c1 | 102% (inactive)
NC(N)=Nc1ccc(Oc2cccc(Nc3cccc(C(F)(F)F)c3)c2)cn1 | -9.05% (active)
O=C(CSc1nc2ccccc2c(=O)n1-c1ccccc1)Nc1cccc(C(=O)/C=C/c2ccccc2)c1 | 90.3% (inactive)
Cc1cccc(/C=C/C(=O)Nc2ncc(Cc3cccc(C)c3)s2)c1 | 9.99% (active)
COc1c(N2CC3CCCNC3C2)c(F)cc2c(=O)c(C(=O)N/N=C/c3ccc(Br)cc3)cn(C3CC3)c12 (configuration not stated) | 55.3% (inactive)
O=C(c1ccc(O)cc1)[C@@H]1CN[C@@]2(C(=O)Nc3ccccc32)[C@H]1c1ccc(F)cc1 | 99.2% (inactive)
